# The list is not random: actives were taken first. Their share in the collection is about 14%.
# Pf growth 48h = P. falciparum growth inhibition at 48 hours (one generation); P. falciparum luciferase growth in erythrocytes, 48 h; Potency, µM (top dose mostly 28.7 µM), without a hit: at the highest dose activity change, negative = inhibition, hits mostly inhibitors; actives 5.9% (n = 310,000); also: potency is read from the fitted curve at half-maximal effect
#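 Luciferase-expressing P. falciparum in infected erythrocytes (2% hematocrit, 0.1% parasitemia final) in RPMI 1640/0.5% Albumax were exposed to compound for 48 hours at 37 C, 5% CO2; growth read as luminescence.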
# FBPA Giardia inh = Giardia lamblia aldolase inhibition; A8B2U2; Potency, µM (titrated, usually from 59.6 µM), for inactives: at the highest dose activity, negative = inhibition, usual class: inhibitors; purified Giardia FBPA; actives 0.71% (n = 290,000); also: potency is read from the fitted curve at half-maximal effect; nearly all actives have a fitted effect of over 55% in size
# Target sequence (A8B2U2 whole entry, looked up): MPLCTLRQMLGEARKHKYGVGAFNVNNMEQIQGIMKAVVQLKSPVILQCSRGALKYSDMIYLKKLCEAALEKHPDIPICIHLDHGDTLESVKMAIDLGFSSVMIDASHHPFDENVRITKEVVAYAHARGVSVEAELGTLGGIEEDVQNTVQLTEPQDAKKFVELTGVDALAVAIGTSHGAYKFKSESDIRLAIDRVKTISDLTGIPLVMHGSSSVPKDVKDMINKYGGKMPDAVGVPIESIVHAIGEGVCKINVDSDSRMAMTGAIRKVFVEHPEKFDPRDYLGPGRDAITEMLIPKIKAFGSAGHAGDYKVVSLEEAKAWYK
#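 40 nM FBPA preincubated 10 min at RT with compound (up to 57.5 uM final), then substrate plus GAPDH/TPI/NAD/arsenate coupling and diaphorase/resazurin added. Fluorescence read after 20 min at RT, 525/598 nm.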
# Sm TGR inh = inhibitors of Schistosoma mansoni thioredoxin glutathione reductase; Q962Y6; purified TGR, DTNB reduction, TNB absorbance 405 nm; Potency, µM (doses to about 114 µM), inactives show at the top dose activity change, negative = inhibition, most hits filed as inhibitors; actives 3% (n = 360,000); also: potency is read from the fitted curve at half-maximal effect; nearly all actives have a fitted effect of over 60% in size
#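 TGR 20 nM + NADPH 100 uM (dispensed conc.), cpd preinc 15 min RT; start with NADPH (500 uM addition) then DTNB (15 mM addition). Kinetic TNB absorbance, 405 nm filter. Four-parameter Hill fit across titration.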
# HCMV inh = inhibitors of human cytomegalovirus; actives 4.5% (n = 410,000); HFF cells, HCMV-luciferase reporter, 72 h; hits give low values; activity change, negative = inhibition, % at 57.5 µM; AID 1259415; in the data active = activity change below about -60%; inconclusive = no clear call, values can overlap the other calls; inactive = above about -39%
#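 Steps: HFFs plated, 16 h 37C; compounds added; HCMV-luciferase added to MOI 1 PFU/cell; 72 h 37C; OneGlo reagent, 5 min room temperature; luminescence read, normalized to controls.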
# Pf growth 96h = P. falciparum growth inhibition at 96 hours; P. falciparum luciferase reporter growth, 96 h; Potency, µM (titrated, usually from 28.7 µM), without a hit: at the highest dose activity change, negative = inhibition, hits mostly inhibitors; actives 6.9% (n = 320,000); also: potency is read from the fitted curve at half-maximal effect
#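 Infected RBCs, 2% Hct / 0.05% parasitemia final; luciferase-reporter P. falciparum; cpd 96 h, 37 C, 5% CO2; luciferase detection reagent; luminescence.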
# The depositor's hits bear a star; ? = inconclusive; . = no result shown; [ ] = remark or other dose. Unless noted, calls follow the shape of the dose curve; as a rule, active = well fitted curve in the direction sought with a large enough effect; inconclusive = small, poorly fitted or top-dose-only effect, or another doubt; inactive = no such curve, though single readings can be large; an effect the other way counts as inactive or inconclusive. % is scaled to controls: 0 for no effect and ±100 for the full control effect.
SMILES,Pf growth 48h,FBPA Giardia inh,Sm TGR inh,HCMV inh,Pf growth 96h
COc1cc(C2CC(=O)Oc3c(C(CCN4CCCC(C)C4)c4ccc(N(C)C)cc4)c(OC)cc(OC)c32)cc(OC)c1OC (stereo not drawn),13µM*,-4%,-15%,16,?
COc1ccc2c(c1)CC/C(=C/c1ccccn1)C2=O,58%,-5%,-3%,-27,10%
Cc1ccc(S(=O)(=O)Nc2ccc(C(=O)Nc3ccncc3)cc2)cc1,-26%,2%,5%,28,10µM*
COCCN(C(=O)CC(C)(C)C)c1nnc(-c2cccnc2)s1,?,2%,-8%,-13,67%
COc1ccc(C)cc1NC(=O)c1cc(S(=O)(=O)N2CCCCC2)ccc1N1CCOCC1,12µM*,.,3%,?,?
COc1ccc(CCNC(=O)COC(=O)c2cc(Cl)nc(Cl)c2)cc1,.,.,.,0,.
CCc1nc2sc3ccccc3c(=O)c2c(=O)n1Cc1ccco1,-24%,-9%,35µM*,-3,?
COc1cccc(CN2CCc3ccc(NC(=O)CCc4ccc(C)cc4)cc3C2)c1O,?,.,-25%,-61*,?
CCOc1cc(C2C3=C(CCCC3=O)NC3=C2C(=O)CCC3)cc(Cl)c1O,.,?,-10%[11.4 µM],13,12%
Cc1cc(C)cc(C(=O)N2CC(=O)Nc3ccccc32)c1,?,-18%,7%,-81*,.
O=C(c1ccc(Cl)cc1)C(CN1CCCCC1)c1ccccc1 (stereo not drawn),-4%[0.00184 µM],-4%,6.3µM*,-101*,0%
COc1ccc(Nc2cc(C(=O)NCCCN3CCN(c4ccc(OC)cc4)CC3)c3ccccc3n2)cc1,.,.,2%,-75*,.
O=C(Nc1ccccc1C(=O)N/N=C/c1ccncc1)c1ccccc1,423%,-1%,2%,14,?
Cc1ccc(-c2cn(-c3ccc(SC(F)F)cc3)c3[n+]2CCC3)cc1,0.37µM*,-1%,-4%,-98*,?
Cc1cc(C)cc(N(C(=O)Cc2cccs2)C(C(=O)NC2CCCC2)c2ccc(C)o2)c1 (stereo not drawn),?,0%,2%,8,?
O=C(Nc1ccc(Cl)cc1Cl)c1cc(S(=O)(=O)N2CCN(c3ccccc3F)CC2)ccc1F,.,.,7%,-65*,.
CCOC(=O)C1(C)CCCCCN1C(=O)c1ccc(SC(F)(F)F)cc1 (stereo not drawn),.,.,.,3,.
O=C(c1ccc(Cl)c(Cl)c1)N1CCC(=O)N(C(COCc2cccc(C(F)(F)F)c2)Cc2ccccc2)CC1 (stereo not drawn),?,-2%,-26%,55,13µM*
COc1ccc(NC(=O)C2(C)Cc3c(-c4ccc(N(C)C)cc4)ccnc3O2)cn1 (stereo not drawn),.,.,.,5,.
COc1ccc(-n2c(Cc3ccccc3)nnc2SCc2nc(-c3cccs3)no2)cc1,.,.,1%,-2,.
Cc1ccc(/C=C/C(=O)c2ccc(C)cc2)cc1,76%,-10%,3%,17,13%
CCCc1cc(C(N)=O)c(NC(=O)c2ccco2)s1,52%,2%,-29%,-19,0.41µM*
CN(C)C1(CNC(=O)C2CCN(S(=O)(=O)c3c(Cl)cccc3Cl)CC2)CCCCC1,?,.,-1%,6,-8%
CCOC(=O)c1ccc(Nc2nc(C(=O)OCC)nc3ccccc23)cc1,9.3µM*,-12%,20%,?,-15%
CN(CCc1ccccc1)C(=O)c1cccc(NC(=O)Cc2cccc([N+](=O)[O-])c2)c1,.,.,.,-4,.
Cc1cccc(NC(=O)CCC(=O)OCC(=O)c2ccc(Oc3ccc([N+](=O)[O-])cc3)cc2)c1,9%,-2%,40µM*,-3,124%

# Source: PubChem (National Center for Advancing Translational Sciences (NCATS))
